Assay in all cases: NCI-60 one-dose screen, 48 h (100 = growth as untreated, 0 = no growth, -100 = all killed)
One assay has as its system SR leukemia. Particulars: 10 µM.
The test system of another assay is RPMI-8226 leukemia. Particulars: 10 µM.
The test system of another assay is OVCAR-8 ovarian. To be noted: 10 µM.
In a further assay the test system is OVCAR-5 ovarian. To be noted: 10 µM.
The next assay has as its system OVCAR-4 ovarian. To be noted: 10 µM.
For a further assay, the system named is SK-OV-3 ovarian. To be noted: 10 µM.
Another assay relates to IGROV1 ovarian. Particulars: 10 µM.
The next assay deals with OVCAR-3 ovarian. To be noted: 10 µM.
The test system of a further assay is NCI/ADR-RES ovarian. To be noted: 10 µM.
A further assay has as its system T-47D breast. To be noted: 10 µM.
For a further assay, the system named is BT-549 breast. Particulars: 10 µM.
Another assay relates to MDA-MB-435 melanoma. To be noted: 10 µM.
In a further assay the test system is SW-620 colon. To be noted: 10 µM.
The subject of the next assay is MCF7 breast. To be noted: 10 µM unless noted.
The test system of a further assay is HCT-116 colon. Particulars: 10 µM.
The subject of another assay is HCC-2998 colon. Particulars: 10 µM.
The subject of the next assay is KM12 colon. To be noted: 10 µM.
The test system of the next assay is HS 578T breast. To be noted: 10 µM.

The panel holds about 83,000 compounds, 20% with a hit somewhere; the sample as a whole holds those more often.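 The test compound was applied at a single concentration to cells in 96-well plates for 48 hours, and percent growth was recorded.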 Values without a mark were called inactive. Calls of active or inactive are those of the source. How the source made its calls: active means growth percent below 10; inactive means the rest.

In the case of `COCCOC(=O)c1ccc(C(C)C)cc1`, the growth in the assay with SR leukemia is 95.7%; with RPMI-8226 leukemia, 108%; with OVCAR-8 ovarian, 103%; with OVCAR-5 ovarian, 104%; in the assay with OVCAR-4 ovarian, 104%; with SK-OV-3 ovarian, 82.1%. Also, the growth in the assay with IGROV1 ovarian was 104%; with OVCAR-3 ovarian it was 99.5%; with NCI/ADR-RES ovarian, 96%; in the assay on T-47D breast, 85%; with BT-549 breast, 98.5%; with MDA-MB-435 melanoma, 102%. The growth was 104% with SW-620 colon; 95.6% in the assay with MCF7 breast; 100% in the assay with HCT-116 colon; 103% with HCC-2998 colon; 101% in the assay on KM12 colon.

As for `O=C(Cc1ccccc1)Cc1ccccc1`, the growth was 104% in the assay with SR leukemia; 103% in the assay with RPMI-8226 leukemia; 89.6% with OVCAR-8 ovarian; 95.8% with OVCAR-5 ovarian; 97.2% in the assay with OVCAR-4 ovarian; 99.8% in the assay with SK-OV-3 ovarian. Besides, the growth is 104% in the assay with IGROV1 ovarian; 106% in the assay with OVCAR-3 ovarian; 110% in the assay with NCI/ADR-RES ovarian; 102% with T-47D breast; 107% in the assay with BT-549 breast; 105% in the assay with MDA-MB-435 melanoma. Besides, the growth in the assay with SW-620 colon was 101%; in the assay on MCF7 breast, 106%; in the assay with HCT-116 colon, 98.1%; with HCC-2998 colon it was 114%.

Regarding `CC1(c2ccccc2)NC(=O)NC1=O` (stereo not given), the growth in the assay on SR leukemia was 102%; with RPMI-8226 leukemia it was 105%; with OVCAR-8 ovarian, 103%; in the assay on OVCAR-5 ovarian, 109%; in the assay with OVCAR-4 ovarian it was 115%; in the assay with SK-OV-3 ovarian, 107%. Moreover, the growth is 105% with IGROV1 ovarian; 121% with OVCAR-3 ovarian; 114% in the assay on NCI/ADR-RES ovarian; 109% with T-47D breast; 113% in the assay on MDA-MB-435 melanoma; 115% in the assay with SW-620 colon. The values for the growth in the assay with HCT-116 colon, in the assay with HCC-2998 colon and with KM12 colon were 111%, 102% and 112%, respectively.

For `O=c1[nH]nc(SC2CCCCC2)c(=O)[nH]1`, the growth is 97.6% in the assay on SR leukemia; 102% with RPMI-8226 leukemia; 101% with OVCAR-8 ovarian; 99% with OVCAR-5 ovarian; 98.9% in the assay with OVCAR-4 ovarian; 93.2% in the assay with SK-OV-3 ovarian. Moreover, the growth in the assay on IGROV1 ovarian is 101%; in the assay with OVCAR-3 ovarian, 96.2%; in the assay on HS 578T breast, 92%; in the assay on NCI/ADR-RES ovarian, 94.3%; in the assay on T-47D breast, 99.6%; with MDA-MB-435 melanoma it was 105%. Also, the growth with SW-620 colon is 98.6%; in the assay on MCF7 breast, 97.5%; in the assay on HCC-2998 colon, 92%; in the assay with KM12 colon, 107%.

Consider `COc1nc(N)nc2c1ncn2C1OC(CO)CC1O` (stereo not given), for which the growth in the assay with SR leukemia was 115%; in the assay with RPMI-8226 leukemia it was 92%; with OVCAR-8 ovarian it was 101%; in the assay with OVCAR-5 ovarian, 100%; in the assay on OVCAR-4 ovarian, 120%; in the assay with SK-OV-3 ovarian, 98.5%. The growth was 112% in the assay with IGROV1 ovarian; 118% in the assay with OVCAR-3 ovarian; 117% with HS 578T breast; 107% in the assay on NCI/ADR-RES ovarian; 94.3% with BT-549 breast; 105% with MDA-MB-435 melanoma. For the same molecule, the growth with SW-620 colon was 108%; with MCF7 breast it was 100%; in the assay with HCT-116 colon, 98.8%; in the assay with HCC-2998 colon, 105%; in the assay on KM12 colon, 103%.

For the molecule `Nc1ccc(N=Nc2ccc(O)cc2)c(N)n1`, the growth with SR leukemia was 80%; with RPMI-8226 leukemia, 38.1%; in the assay on OVCAR-8 ovarian, 75%; in the assay on OVCAR-5 ovarian, 104%; with OVCAR-4 ovarian, 59.2%; in the assay with SK-OV-3 ovarian, 97.3%. Besides, the growth in the assay with IGROV1 ovarian is 89.4%; in the assay on OVCAR-3 ovarian, 73.4%; in the assay on NCI/ADR-RES ovarian it was 64.5%; with T-47D breast it was 82.8%; in the assay with BT-549 breast, 57.2%; in the assay with SW-620 colon it was 104%. The growth in the assay on MCF7 breast was 93.4%; in the assay on HCT-116 colon, 86.3%; in the assay on HCC-2998 colon, 81.5%; with KM12 colon, 43.2%.

Consider `O=[N+]([O-])c1ccc(N=Nc2ccc(O)c3ccccc23)cc1`, for which the growth in the assay with SR leukemia is 19.4%; in the assay on RPMI-8226 leukemia, 28.5%; with OVCAR-8 ovarian, 10.6%; in the assay with OVCAR-5 ovarian, 124%; in the assay on OVCAR-4 ovarian, 40.1%; in the assay on SK-OV-3 ovarian, 92%. Besides, the growth in the assay with IGROV1 ovarian is 38.1%; in the assay on OVCAR-3 ovarian it was -0.85% (active); with HS 578T breast, 1.22% (active); in the assay on NCI/ADR-RES ovarian it was 28.1%; in the assay on T-47D breast, 9.85% (active); in the assay on MDA-MB-435 melanoma it was 52.7%. Also, the growth in the assay with SW-620 colon is 34%; in the assay with MCF7 breast it was 19.5%; in the assay with KM12 colon, 33.1%.

Regarding `CCOC(=O)CNN`, the growth was 106% in the assay on SR leukemia; 110% in the assay on RPMI-8226 leukemia; 96.1% in the assay on OVCAR-8 ovarian; 112% with OVCAR-5 ovarian; 106% in the assay on OVCAR-4 ovarian; 108% in the assay with SK-OV-3 ovarian. The growth in the assay with IGROV1 ovarian is 112%; with OVCAR-3 ovarian, 108%; in the assay with NCI/ADR-RES ovarian, 112%; with T-47D breast it was 104%; in the assay with BT-549 breast, 108%; with SW-620 colon it was 99.2%. Also, the growth in the assay with MCF7 breast is 97.9%; with HCT-116 colon, 107%; in the assay with HCC-2998 colon, 106%; in the assay on KM12 colon, 101%.

Take `c1ccc2c(c1)Sc1ccccc1S2`: the growth was 117% with SR leukemia; 99.2% in the assay on RPMI-8226 leukemia; 99.3% with OVCAR-8 ovarian; 108% in the assay with OVCAR-5 ovarian; 98.8% in the assay with OVCAR-4 ovarian; 112% in the assay with SK-OV-3 ovarian. The growth is 106% in the assay with IGROV1 ovarian; 113% in the assay with OVCAR-3 ovarian; 102% with HS 578T breast; 101% in the assay on NCI/ADR-RES ovarian; 110% in the assay on MDA-MB-435 melanoma; 104% with SW-620 colon. The growth in the assay with MCF7 breast is 95.7%; in the assay on HCT-116 colon it was 106%; in the assay on HCC-2998 colon it was 92.5%.

`CC(=O)OCCC(C)CCC=C(C)C` (stereo not given): the growth in the assay on SR leukemia is 108%; with RPMI-8226 leukemia it was 95%; with OVCAR-8 ovarian, 102%; with OVCAR-5 ovarian, 102%; with OVCAR-4 ovarian it was 107%; in the assay on SK-OV-3 ovarian it was 111%. The growth is 112% in the assay on IGROV1 ovarian; 121% in the assay on OVCAR-3 ovarian; 107% in the assay with NCI/ADR-RES ovarian; 98.8% with T-47D breast; 102% with BT-549 breast; 102% in the assay with MDA-MB-435 melanoma. Further, the growth is 95.4% in the assay with SW-620 colon; 101% in the assay on MCF7 breast; 100% in the assay on HCT-116 colon; 102% with HCC-2998 colon; 102% in the assay on KM12 colon.

The values above are taken from PubChem BioAssay (NCI).
